Drawing on PubChem BioAssay (NCATS), this text covers Potency and viability for 16 compounds.

A short description of assay [1]: Quantitative High-Throughput drug screen in 47 multiple myeloma cell lines against the NCATS MIPE library collection: H1112_PLB cell viability assay (AID 1918967; also: nearly all actives have a fitted effect of over 30% in size; also: potency is read from the fitted curve at half-maximal effect). The essentials: (§1)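 Viability readout: CellTiter-Glo luminescence following 5 min room-temperature incubation with reagent. Prior exposure: 48 h, 37C, humidified 5% CO2, 500 cells per well.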
The nature of assay [2]: Quantitative High-Throughput drug screen in 47 multiple myeloma cell lines against the NCATS MIPE library collection: Karpas25_ECACC cell viability assay (AID 1918968; also: nearly all actives have a fitted effect of over 35% in size; also: potency is read from the fitted curve at half-maximal effect). The essentials: as §1
Assay [3] is described as follows: Quantitative High-Throughput drug screen in 47 multiple myeloma cell lines against the NCATS MIPE library collection: KMS27_JCRB cell viability assay (AID 1918970). Also: nearly all actives have a fitted effect of over 30% in size. Also: potency is read from the fitted curve at half-maximal effect. The essentials: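 KMS27_JCRB myeloma cells, 500 per well, exposed 48 h at 37 C, 5% CO2 to MIPE 4.0 compounds. Viability from ATP by CellTiter-Glo luminescence, normalized to DMSO (100%) and medium-only (0%) wells.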

Assay [4] can be described thus: Quantitative High-Throughput drug screen in 47 multiple myeloma cell lines against the NCATS MIPE library collection: KMS12PE_JCRB cell viability assay (AID 1918972). Also: nearly all actives have a fitted effect of over 30% in size. Also: potency is read from the fitted curve at half-maximal effect.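 As to viability: 100% = DMSO only wells and 0% = wells with media alone.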 The essentials:
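Approved and investigational drugs from MIPE 4.0 were added by pin tool to 500 cells per well. After 48 hours at 37C, ATP-based CellTiter-Glo luminescence indicated remaining viability.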

Assay [5] in a line: Quantitative High-Throughput drug screen in 47 multiple myeloma cell lines against the NCATS MIPE library collection: KMS26_JCRB cell viability assay (AID 1918975). Also: nearly all actives have a fitted effect of over 45% in size. Also: potency is read from the fitted curve at half-maximal effect. The essentials: (§2)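 qHTS of the MIPE 4.0 collection: 500 myeloma cells/well, 48 h drug exposure at 37C in 5% CO2, then CellTiter-Glo for 5 min at room temperature before luminescence reading.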
The nature of assay [6]: Quantitative High-Throughput drug screen in 47 multiple myeloma cell lines against the NCATS MIPE library collection: MMM1_PLB cell viability assay (AID 1918976). Also: potency is read from the fitted curve at half-maximal effect; nearly all actives have a fitted effect of over 35% in size. The essentials: (§3)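 MIPE 4.0 approved/investigational drugs; 500 cells/well; 48 h 37 °C humidified 5% CO2; CTG luminescence readout; DMSO = 100%, media = 0% viability.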
Assay [7] is described as follows: Quantitative High-Throughput drug screen in 47 multiple myeloma cell lines against the NCATS MIPE library collection: OCIMY1_PLB cell viability assay (AID 1918979).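 Also: 100% = DMSO-only wells and 0% = cell-free media-only wells; nearly all actives have a fitted effect of over 35% in size.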 The essentials:
as §3

Assay [8] in a line: Quantitative High-Throughput drug screen in 47 multiple myeloma cell lines against the NCATS MIPE library collection: KMS28PE_JCRB cell viability assay (AID 1918983). Also: nearly all actives have a fitted effect of over 35% in size. Also: potency is read from the fitted curve at half-maximal effect. The essentials:
as §3

Assay [9] is described as follows: Quantitative High-Throughput drug screen in 47 multiple myeloma cell lines against the NCATS MIPE library collection: L363_DSMZ cell viability assay (AID 1918984). Also: nearly all actives have a fitted effect of over 40% in size. Also: potency is read from the fitted curve at half-maximal effect. The essentials:
as §3

Assay [10] in a line: Quantitative High-Throughput drug screen in 47 multiple myeloma cell lines against the NCATS MIPE library collection: KMS34_JCRB cell viability assay (AID 1918985). Also: nearly all actives have a fitted effect of over 40% in size. Also: potency is read from the fitted curve at half-maximal effect. The essentials: as §3
A short description of assay [11]: Quantitative High-Throughput drug screen in 47 multiple myeloma cell lines against the NCATS MIPE library collection: JJN3_DSMZ cell viability assay (AID 1918966; also: nearly all actives have a fitted effect of over 50% in size; also: potency is read from the fitted curve at half-maximal effect). The essentials:
as §1

Assay [12] can be described thus: Quantitative High-Throughput drug screen in 47 multiple myeloma cell lines against the NCATS MIPE library collection: MOLP8_DSMZ cell viability assay (AID 1918977).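 Also: 100% = DMSO-only wells and 0% = media-only wells without cells; nearly all actives have a fitted effect of over 45% in size.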 The essentials: as §3
The nature of assay [13]: Quantitative High-Throughput drug screen in 47 multiple myeloma cell lines against the NCATS MIPE library collection: NCIH929_DSMZ cell viability assay (AID 1918978). Also: nearly all actives have a fitted effect of over 35% in size. Also: potency is read from the fitted curve at half-maximal effect. The essentials:
as §3

The nature of assay [14]: Quantitative High-Throughput drug screen in 47 multiple myeloma cell lines against the NCATS MIPE library collection: MM1R_ATCC cell viability assay (AID 1918981). Also: nearly all actives have a fitted effect of over 35% in size. Also: potency is read from the fitted curve at half-maximal effect. The essentials: as §3
Assay [15] can be described thus: Quantitative High-Throughput drug screen in 47 multiple myeloma cell lines against the NCATS MIPE library collection: KMS12BM_JCRB cell viability assay (AID 1918971). Also: nearly all actives have a fitted effect of over 35% in size. Also: potency is read from the fitted curve at half-maximal effect. The essentials:
as §2

Assay [16] in a line: Quantitative High-Throughput drug screen in 47 multiple myeloma cell lines against the NCATS MIPE library collection: MM1S_ATCC cell viability assay (AID 1918980). Also: nearly all actives have a fitted effect of over 45% in size. Also: potency is read from the fitted curve at half-maximal effect. The essentials:
as §3

Assay [17] is described as follows: Quantitative High-Throughput drug screen in 47 multiple myeloma cell lines against the NCATS MIPE library collection: KMS20_JCRB cell viability assay (AID 1918973). Also: nearly all actives have a fitted effect of over 45% in size. The essentials:
as §1

Assay [18] in a line: Quantitative High-Throughput drug screen in 47 multiple myeloma cell lines against the NCATS MIPE library collection: LP1_DSMZ cell viability assay (AID 1918982). Also: nearly all actives have a fitted effect of over 35% in size. Also: potency is read from the fitted curve at half-maximal effect. The essentials: as §3
Assay [19] can be described thus: Quantitative High-Throughput drug screen in 47 multiple myeloma cell lines against the NCATS MIPE library collection: KMS21BM_JCRB cell viability assay (AID 1918974). The conditions noted are these: ATP luminescence, 48 h; viability: at 45.8 µM (top of the series) unless noted. The essentials: as §1

SMILES strings stand for the structures. Records with an inconclusive call do not appear. The source made the active and inactive calls. Calls follow the shape of the dose curve; as a rule, active = well fitted curve in the direction sought with a large enough effect; inconclusive = small, poorly fitted or top-dose-only effect, or another doubt; inactive = no such curve, though single readings can be large; an effect the other way counts as inactive or inconclusive.

For the compound `Cc1cc(O)c2c(c1)C(=O)c1cc(O)cc(O)c1C2=O`, the Potency entry in assay [1], in [3], in assay [4], in assay [7], in assay [9] and in assay [10] was “inactive” throughout. Also, the Potency in assay [2] is 2.09 µM (active); in assay [5] it was 11.8 µM (active); in assay [6], 18.7 µM (active); in assay [8], 10.5 µM (active).

Take `CC(S)C(=O)NCC(=O)O` (configuration not stated): the Potency result in [11], in assay [3], in assay [4], in [12], in assay [13] and in assay [7] was “inactive” each time. In addition, the Potency entry in assay [14] and in [8] was “inactive” each time. Further, in assay [2], the Potency was 1.87 µM (active).

As to `CC(C)c1ccc2c(c1)c(SC(C)(C)C)c(CC(C)(C)C(=O)O)n2Cc1ccc(Cl)cc1`, the Potency in assay [11] was 18.7 µM (active); in [2], 20.9 µM (active); in assay [15] it was 20.9 µM (active); in assay [6] it was 2.64 µM (active); in assay [13] it was 26.4 µM (active); in [16] it was 7.43 µM (active). Also, the Potency result in assay [4] and in assay [7] was “inactive” each time.

Turning to `Cc1cc2c(s1)Nc1ccccc1N=C2N1CCN(C)CC1`, the Potency entry in assay [1], in assay [3], in assay [4], in assay [17], in assay [5] and in assay [12] was “inactive” each time. The Potency result in assay [13], in assay [7], in [14], in assay [18], in assay [8] and in assay [10] was “inactive” in each case. In assay [2], the Potency was 3.32 µM (active).

`C[Se]CCC(N)C(=O)O` (configuration not stated): the Potency entry in [1], in assay [2], in assay [3], in assay [15], in assay [4] and in assay [12] was “inactive” in each case. In addition, the Potency entry in assay [13], in assay [7], in assay [16], in assay [18] and in assay [8] was “inactive” throughout. For the same compound, the viability in assay [19] was 325% [at 92.2 µM] (active). In addition, the Potency in assay [6] was 0.855 µM (active).

On to `O=C(CS(=O)Cc1ccco1)NCC=CCOc1cc(CN2CCCCC2)ccn1` (configuration not stated), for which the Potency entry in assay [1], in assay [3], in assay [15], in assay [4], in [17] and in [7] was “inactive” each time. In addition, the Potency entry in [14], in [18], in [8], in assay [9] and in assay [10] was “inactive” each time. In addition, in assay [2], the Potency is 20.9 µM (active).

With `N=C(N)c1ccc2cc(OC(=O)c3ccc(N=C(N)N)cc3)ccc2c1`, the Potency entry in assay [1], in [4], in [13], in [16], in [14] and in assay [18] was “inactive” each time. Also, the Potency in assay [2] was 9.35 µM (active); in assay [15] it was 23.5 µM (active); in assay [6] it was 0.935 µM (active); in assay [10], 6.62 µM (active).

As for `Clc1ccc(C(Cn2ccnc2)OCc2ccsc2Cl)c(Cl)c1` (configuration not stated), the Potency entry in [11], in assay [5] and in assay [10] was “inactive” throughout. In addition, the Potency is 20.9 µM (active) in assay [2], 26.4 µM (active) in [3] and 18.7 µM (active) in [4].

Consider `CN(C)C(=O)[C@H](O)[C@H](Cc1ccccc1)NC(=O)c1cc2cc(Cl)ccc2[nH]1`, for which the Potency is 1.66 µM (active) in [11]; 1.66 µM (active) in [2]; 2.09 µM (active) in assay [4]; 20.9 µM (active) in assay [5]; 1.32 µM (active) in assay [13]; 18.7 µM (active) in assay [16]. The results for the Potency in [14] and in assay [10] were 13.2 µM (active) and 0.935 µM (active), respectively.

In the case of `CCOC(=O)c1c(C)n(C)c2ccc(O)cc12`, the Potency entry in assay [1], in [2], in assay [3], in assay [4], in assay [5] and in assay [12] was “inactive” each time. Also, the Potency result in [13], in assay [7], in [14], in assay [18] and in [8] was “inactive” in each case. Besides, in [10], the Potency is 3.72 µM (active).

As for `Cc1ccc(C)c(OCCCC(C)(C)C(=O)O)c1`, the Potency entry in assay [11], in [15], in [12], in assay [7], in assay [18] and in assay [8] was “inactive” in each case. Further, the Potency entry in assay [10] is “inactive”. For the same compound, in assay [13], the Potency was 23.5 µM (active).

With `Cc1cc2cc3c(C)cc(=O)oc3c(C)c2o1`, the Potency in assay [11] was 5.26 µM (active); in [2], 20.9 µM (active); in assay [3], 26.4 µM (active); in [15] it was 16.6 µM (active); in assay [13], 8.33 µM (active); in assay [16], 5.9 µM (active). In addition, the Potency in assay [14] is 20.9 µM (active); in assay [9] it was 23.5 µM (active). The Potency entry in assay [12], in [18] and in [10] was “inactive” each time.

For `CN1C(C(=O)Nc2ccccn2)=C(O)c2sccc2S1(=O)=O`, the Potency entry in assay [1], in assay [2], in assay [4], in [5], in assay [13] and in [7] was “inactive” throughout. Further, the Potency entry in [14], in assay [18] and in [10] was “inactive” in each case. The Potency in assay [6] was 2.35 µM (active).

In the case of `CC1(C)NC(=O)N(c2ccc([N+](=O)[O-])c(C(F)(F)F)c2)C1=O`, the Potency in [1] was 11.8 µM (active); in [18], 18.7 µM (active); in assay [8], 16.6 µM (active). In addition, the Potency entry in assay [4], in assay [12], in assay [13] and in [7] was “inactive” in each case.

With `CCCCN(CCCC)CCC(O)c1cc2c(Cl)cc(Cl)cc2c2cc(C(F)(F)F)ccc12` (configuration not stated), the Potency in [2] was 14.8 µM (active); in assay [15] it was 20.9 µM (active); in assay [8] it was 23.5 µM (active). The Potency result in assay [4], in assay [5], in assay [7], in assay [16] and in assay [9] was “inactive” throughout.

Turning to `Nc1ccn([C@@H]2O[C@H](CO)[C@@H](O)C2O)c(=O)n1` (some centres not stated), the Potency in assay [2] was 1.48 µM (active). Besides, the Potency entry in assay [3], in assay [15], in assay [4], in assay [12], in assay [14] and in assay [8] was “inactive” each time.

As usually defined, the viability is a read-out of living cells in per cent, often relative to untreated cells.
